In PubChem BioAssay (NCI):
This is part of a sample that, as a whole, favours compounds with a hit. Of some 83,000 tested, about 20% had one in any assay.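 Negative percent growth values reflect cell death: -40 means 40% of the cells present at the start died, and -100 means all died.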 Active and inactive are the calls of the source. How the source made its calls: active means growth percent below 10; inactive means the rest.

What was measured:
Assay in all cases: NCI-60 one-dose screen, 48 h (100 = growth as untreated, 0 = no growth, -100 = all killed)
Details in all cases: 10 µM unless noted
SK-MEL-2 melanoma = test system: SK-MEL-2 melanoma
SN12C renal = test system: SN12C renal
UO-31 renal = test system: UO-31 renal
TK-10 renal = test system: TK-10 renal
ACHN renal = test system: ACHN renal
CAKI-1 renal = test system: CAKI-1 renal
A498 renal = test system: A498 renal
CCRF-CEM leukemia = test system: CCRF-CEM leukemia
MOLT-4 leukemia = test system: MOLT-4 leukemia

Measured: growth

COc1ccc(/C(=C\c2ccc3c(c2)OCO3)C(=O)Nc2nc3ccccc3s2)cc1OC
active: UO-31 renal -6.51%
inactive: SK-MEL-2 melanoma 92.6% | SN12C renal 102% | TK-10 renal 96.6% | ACHN renal 97.7% | CAKI-1 renal 79% | A498 renal 78.8%

Cc1nn(-c2ccc(Br)cc2)c2nc3[nH]c(=O)[nH]c(=O)c3nc12
inactive: SK-MEL-2 melanoma 111% | SN12C renal 109% | UO-31 renal 94.2% | TK-10 renal 144% | ACHN renal 106% | CAKI-1 renal 92.2% | A498 renal 84.3% | CCRF-CEM leukemia 118% | MOLT-4 leukemia 116%

O=c1c2sc3ncc(Br)cc3c2ncn1-c1cccc(Cl)c1
inactive: SK-MEL-2 melanoma 96.3% | SN12C renal 64.5% | UO-31 renal 52.1% | TK-10 renal 73.6% | ACHN renal 28% | CAKI-1 renal 98.8% | A498 renal 71.7%

COc1cccc(NC(=O)c2sc3nc4c(cc3c2N)C(=O)CCC4)c1
inactive: SK-MEL-2 melanoma 25.3% | SN12C renal 35.3% | UO-31 renal 52.3% | TK-10 renal 84.2% | ACHN renal 42.5% | CAKI-1 renal 55.2%
active: A498 renal -3.03%

COc1ccc2c(c1)C/C(=C\c1cc(-c3ccc4c(c3)OCO4)n[nH]1)C2=O
inactive: SK-MEL-2 melanoma 128% | SN12C renal 95.2% | UO-31 renal 75.1% | TK-10 renal 162% | ACHN renal 82.8% | CAKI-1 renal 90.3% | A498 renal 85.5%

c1ccc(CN2C(c3ccccc3)=Nc3ccccc3C2c2c[nH]c3ccccc23)cc1 (centres undefined)
inactive: SK-MEL-2 melanoma 69% | SN12C renal 36.4% | UO-31 renal 24.5% | TK-10 renal 45.8% | ACHN renal 51.4% | CAKI-1 renal 35.9% | A498 renal 63.6% | CCRF-CEM leukemia 32.4%

COc1cc(-c2cc(-c3nc4cc(Cl)c(Cl)cc4[nH]3)[nH]n2)cc(OC)c1OC
inactive: SK-MEL-2 melanoma 86.5% | SN12C renal 69.7% | UO-31 renal 43.2% | TK-10 renal 107% | ACHN renal 46.8% | CAKI-1 renal 84.6% | A498 renal 67.4%

O=c1[nH]ncc(Br)c1Br
inactive: SK-MEL-2 melanoma 45.1% | SN12C renal 63.6% | UO-31 renal 52% | TK-10 renal 65.8% | ACHN renal 87.3% | CAKI-1 renal 86.4% | A498 renal 108% | CCRF-CEM leukemia 27.6% | MOLT-4 leukemia 35.4%

COC(=O)C(Cc1ccccc1)n1cc(COc2nc(Cl)nc(Nc3ccc(Cl)cc3)n2)nn1 (centres undefined)
inactive: SK-MEL-2 melanoma 97.2% | SN12C renal 96.5% | UO-31 renal 72.6% | TK-10 renal 104% | ACHN renal 102% | CAKI-1 renal 92.1% | A498 renal 61.6% | CCRF-CEM leukemia 96.5%

CCOC(=O)N1CCN(CCCCOc2ccc(C(C)(C)CC)cc2)CC1
inactive: SK-MEL-2 melanoma 95.8% | SN12C renal 95.7% | UO-31 renal 83.1% | TK-10 renal 120% | ACHN renal 97.3% | CAKI-1 renal 85.8% | A498 renal 108% | CCRF-CEM leukemia 73% | MOLT-4 leukemia 67.2%

NC1=NN=C2N(N)C(=O)c3cnn(-c4ccccc4)c3N2c2nc(-c3ccccc3)cc(-c3ccccc3)c21
inactive: SK-MEL-2 melanoma 104% | SN12C renal 97% | UO-31 renal 78.3% | TK-10 renal 116% | ACHN renal 101% | CAKI-1 renal 86.8% | A498 renal 114% | CCRF-CEM leukemia 96.7% | MOLT-4 leukemia 91.6%

CC(C)(C)c1[nH]nc2c1C(c1cc3ccccc3[nH]c1=O)Nc1cc(C(=O)OCc3ccccc3)ccc1N2 (centres undefined)
inactive: SK-MEL-2 melanoma 67% | SN12C renal 61.2% | UO-31 renal 47.2% | TK-10 renal 47.6% | ACHN renal 28.6% | CAKI-1 renal 54.6% | A498 renal 65% | CCRF-CEM leukemia 37.9%

Fc1ccc2nc(-c3cc(-c4ccc5c(c4)OCO5)n[nH]3)[nH]c2c1
inactive: SK-MEL-2 melanoma 42.7% | SN12C renal 65.2% | UO-31 renal 73.4% | TK-10 renal 75.9% | ACHN renal 49% | CAKI-1 renal 41% | A498 renal 71.7%

C=C(C)[C@@H]1CC[C@]2(C(=O)NNC(=O)c3cccnc3)CC[C@]3(C)[C@H](CC[C@@H]4[C@@]5(C)CCCNC(C)(C)[C@@H]5CC[C@]43C)[C@@H]12
inactive: SK-MEL-2 melanoma 100% | SN12C renal 83.7% | UO-31 renal 64% | TK-10 renal 158% | ACHN renal 98.1% | CAKI-1 renal 76% | A498 renal 88.1% | CCRF-CEM leukemia 65.6% | MOLT-4 leukemia 40.1%

COC(=O)[C@@H]1[C@H]2C[C@H]3c4[nH]c5cc(OC)ccc5c4CCN3C[C@@H]2C[C@H](OC(=O)/C=C/c2ccnc(OC)c2)[C@H]1OC
inactive: SK-MEL-2 melanoma 106% | SN12C renal 99.2% | UO-31 renal 67.5% | TK-10 renal 87.3% | ACHN renal 66.1% | A498 renal 79.4% | CCRF-CEM leukemia 93.7% | MOLT-4 leukemia 75.9%

N#Cc1cnc2cc(OC[C@@H](O)CO)c(NC(=O)C3CCCC3)cc2c1Nc1ccc(OCc2cccc(F)c2)c(Cl)c1
inactive: SN12C renal 13.8% | UO-31 renal 35.3% | TK-10 renal 29.5% | ACHN renal 40.2% | CAKI-1 renal 59.4% | A498 renal 55.5%
active: SK-MEL-2 melanoma -56.9% | CCRF-CEM leukemia -26.8% | MOLT-4 leukemia 6.26%

NC1(N)C=CC2=C(C=C1)C1(N)C3=C(C=CC(N)(N)C=C3)N2C2(N)C3=C(C=CC(N)(N)C=C3)N1C1=C2C=CC(N)(N)C=C1
inactive: SK-MEL-2 melanoma 103% | SN12C renal 82.2% | UO-31 renal 59.9% | TK-10 renal 119% | ACHN renal 83.5% | CAKI-1 renal 70.8% | A498 renal 88.3% | MOLT-4 leukemia 32.6%

C=C(C)[C@@H]1CC[C@]2(C=O)CC[C@]3(C)[C@H](CC[C@@H]4[C@@]5(C)C/C(=C/c6cccnc6)C(=O)C(C)(C)[C@@H]5CC[C@]43C)[C@@H]12
inactive: SK-MEL-2 melanoma 88.5% | SN12C renal 77.1% | TK-10 renal 134% | ACHN renal 61.6% | CAKI-1 renal 50.1% | A498 renal 98.3% | CCRF-CEM leukemia 27.7% | MOLT-4 leukemia 49.9%
active: UO-31 renal -33.9%

COc1ccc(-c2n/c(=C\c3c(O)[nH]c4ccc(OC)cc34)cc3c2=Nc2ccccc2-3)cc1
active: TK-10 renal -10.8% | MOLT-4 leukemia -35.4%
inactive: SK-MEL-2 melanoma 96.6% | SN12C renal 89.4% | UO-31 renal 73.6% | ACHN renal 102% | CAKI-1 renal 103% | A498 renal 87.2%

NS(=O)(=O)c1ccc(CCNC(=O)/C=C/c2ccc(Cl)cc2)cc1
inactive: SK-MEL-2 melanoma 106% | SN12C renal 92.9% | UO-31 renal 83.7% | TK-10 renal 121% | ACHN renal 102% | A498 renal 89% | CCRF-CEM leukemia 91.1%

C=C(C)[C@@H]1CC[C@]2(C(=O)N3CCN(C)CC3)CC[C@]3(C)[C@H](CC[C@@H]4[C@@]5(C)C/C(=C/c6ccc(C(F)(F)F)cc6)C(=O)C(C)(C)[C@@H]5CC[C@]43C)[C@@H]12
inactive: SK-MEL-2 melanoma 106% | SN12C renal 92.9% | UO-31 renal 73.5% | TK-10 renal 105% | ACHN renal 96.4% | CAKI-1 renal 68.7% | A498 renal 97.4% | CCRF-CEM leukemia 88% | MOLT-4 leukemia 63.8%

Cc1cccc(C)c1NCc1nc(-c2ccccc2)n[nH]1
inactive: SK-MEL-2 melanoma 101% | SN12C renal 105% | UO-31 renal 90.6% | TK-10 renal 101% | ACHN renal 96.8% | A498 renal 100% | CCRF-CEM leukemia 110% | MOLT-4 leukemia 98%

C(=C\c1c[nH]c2ccccc12)/c1ccc2ccccc2n1
inactive: SK-MEL-2 melanoma 86.5% | SN12C renal 51.4% | UO-31 renal 23.6% | TK-10 renal 114% | ACHN renal 89.9% | CAKI-1 renal 60.7% | A498 renal 120% | CCRF-CEM leukemia 14.9% | MOLT-4 leukemia 12.4%

COc1cc(-c2cc3ncccc3c3nc(N)c4cccnc4c23)cc(OC)c1OC
inactive: SK-MEL-2 melanoma 30.7% | SN12C renal 26.7% | UO-31 renal 51.1% | TK-10 renal 16.3% | ACHN renal 22.6% | CAKI-1 renal 31.1% | CCRF-CEM leukemia 32.5% | MOLT-4 leukemia 20.7%
active: A498 renal -17.6%

Cc1ccc(NC2CC(=O)N(c3c(C)cc(C)cc3C)C2=O)c(C)c1 (centres undefined)
inactive: SK-MEL-2 melanoma 112% | SN12C renal 97.2% | UO-31 renal 81.2% | TK-10 renal 106% | ACHN renal 101% | CAKI-1 renal 95.6% | A498 renal 105% | CCRF-CEM leukemia 88.6% | MOLT-4 leukemia 94.6%

Nc1ccc(Cl)cn1
inactive: SK-MEL-2 melanoma 107% | SN12C renal 107% | UO-31 renal 86.7% | TK-10 renal 106% | ACHN renal 109% | CAKI-1 renal 90.5% | A498 renal 96.4% | CCRF-CEM leukemia 107% | MOLT-4 leukemia 102%

COc1ccc2c(c1)C(Br)=C(CCO)C2c1ccccc1 (centres undefined)
inactive: SK-MEL-2 melanoma 85% | SN12C renal 99.2% | UO-31 renal 62.4% | TK-10 renal 67% | CAKI-1 renal 37% | A498 renal 35.6% | CCRF-CEM leukemia 95.2% | MOLT-4 leukemia 114%
active: ACHN renal 4.96%

COc1cc2[nH]c(C(=O)c3cc(OC)c(OC)c(OC)c3)c(N)c2cc1C#CC1CC1
inactive: SK-MEL-2 melanoma 34.7% | SN12C renal 61% | UO-31 renal 38.2% | TK-10 renal 92.2% | ACHN renal 24.8% | CCRF-CEM leukemia 24.9% | MOLT-4 leukemia 44.5%
active: A498 renal -13.4%

Nc1nc(N)c2nc3c(nc2n1)CCCCCCCCCC3
active: CCRF-CEM leukemia 3.44%
inactive: SK-MEL-2 melanoma 77.5% | SN12C renal 43.2% | UO-31 renal 48.7% | TK-10 renal 80.3% | ACHN renal 39.4% | A498 renal 93.6% | MOLT-4 leukemia 45.3%

O=C1c2ccccc2NC(c2cn(-c3ccccc3)nc2-c2cccnc2)N1Cc1ccccc1 (centres undefined)
inactive: SK-MEL-2 melanoma 88% | SN12C renal 87.3% | UO-31 renal 65.4% | TK-10 renal 105% | ACHN renal 102% | A498 renal 92% | CCRF-CEM leukemia 91.5% | MOLT-4 leukemia 67.9%

COc1ccc(NC(=O)c2ccc3c(c2)nc(-c2cc4ccccc4[nH]c2=O)n3-c2cc(C(C)(C)C)[nH]n2)cc1
inactive: SK-MEL-2 melanoma 99.7% | SN12C renal 93.2% | UO-31 renal 86.3% | TK-10 renal 107% | ACHN renal 97.1% | CAKI-1 renal 97.2% | A498 renal 85.8% | MOLT-4 leukemia 63.1%
